Screens (PubChem)
Mito fusion yeast – blocks mitochondrial division or promotes mitochondrial fusion. S. cerevisiae fusion-defective mutant growth rescue, CellTiterGlo 48 h. Potency, µM (highest dose often 46.1 µM), inactives show at the top dose growth rescue (activation), hits mostly activators. 0.23% of 320,000 active; further: % of control where 0% means no effect; nearly all actives have a fitted effect of over 45% in size
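Growth-rescue viability read-out: after 48 h at the non-permissive 37C in glycerol/ethanol YPEG, yeast mitochondrial fusion mutants are measured by CellTiterGlo luminescence; compounds (23 nl pinned per well) restoring growth score as division inhibitors or fusion activators.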
PKM2 act – PKM2 (human) enzyme activation. P14618. purified PKM2, Kinase-Glo ATP luminescence, activation; response scale: 0% is enzyme alone, no compound. Potency, µM (titrated, usually from 57.5 µM), without a hit: at the highest dose activation, most hits filed as activators. 0.34% of 260,000 active; further: on the % scale 0 is the no-effect control and ±100 the full control effect; nearly all actives have a fitted effect of over 55% in size
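Purified hPK-M2 (>95% pure) converted ADP (0.1 mM final) to ATP with 0.5 mM PEP in 50 mM imidazole pH7.2, KCl, MgCl2, Tween 20, BSA; 1 h at room temperature. ATP detected by Kinase-Glo luminescence.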
GLS inh – glutaminase GLS (human) inhibition; AID 624170; 0.21% of 410,000 active; O94925; GLS enzymatic activity, qHTS titration; Potency, µM (series often up to 45.5 µM), for inactives: at the top dose activity change, negative = inhibition, hits mostly inhibitors; further: on the % scale 0 is the no-effect control and ±100 the full control effect
Target sequence (O94925 whole entry, looked up): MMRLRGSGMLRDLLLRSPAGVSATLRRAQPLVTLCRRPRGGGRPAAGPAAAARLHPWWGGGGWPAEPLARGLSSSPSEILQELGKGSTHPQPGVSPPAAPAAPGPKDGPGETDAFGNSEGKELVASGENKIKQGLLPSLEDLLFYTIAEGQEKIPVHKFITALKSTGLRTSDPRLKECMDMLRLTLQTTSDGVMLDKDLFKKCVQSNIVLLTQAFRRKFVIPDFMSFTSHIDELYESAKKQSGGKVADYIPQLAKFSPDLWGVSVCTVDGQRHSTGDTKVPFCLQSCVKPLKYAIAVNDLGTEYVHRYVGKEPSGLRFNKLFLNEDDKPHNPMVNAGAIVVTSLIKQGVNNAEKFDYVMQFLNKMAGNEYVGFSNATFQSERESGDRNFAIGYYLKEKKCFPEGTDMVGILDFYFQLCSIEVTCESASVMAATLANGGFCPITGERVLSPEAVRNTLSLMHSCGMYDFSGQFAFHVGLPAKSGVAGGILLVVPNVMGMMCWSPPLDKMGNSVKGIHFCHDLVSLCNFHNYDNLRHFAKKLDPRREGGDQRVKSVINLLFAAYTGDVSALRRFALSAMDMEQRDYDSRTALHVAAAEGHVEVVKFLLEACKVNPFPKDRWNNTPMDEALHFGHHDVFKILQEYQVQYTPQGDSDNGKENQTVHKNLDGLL
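Enzyme dispensed in phosphate buffer (45 mM, pH 8.2, 0.02% Tween-20), compounds pinned in, then 1 mM L-glutamine solution and the glutamate oxidase–HRP–Amplex Red mix added; fluorescence read immediately and again after 30 min at room temperature.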
KAT2A inh – GCN5L2 (KAT2A) acetyltransferase inhibition; Q92830; GCN5L2 HAT assay, ThioGlo1 CoA-SH fluorescence; 0.21% of 390,000 active; AID 504327; Potency, µM (doses to about 58.9 µM), without a hit: top-dose activity change, negative = inhibition, hits mostly inhibitors; further: on the % scale 0 is the no-effect control and ±100 the full control effect
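ThioGlo1-coupled HAT assay: 20nM GCN5L2, 70uM acetyl-CoA, 75uM H3(1-25) peptide, pH 7.5. Fluorescence read at 340/540nm at start and after 20 min at room temperature.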
VDR inhibitor – inhibitors of human vitamin D receptor. P11473. VDR-SRC2-3 peptide fluorescence polarization, 2 h. Potency, µM, for the others: max response, negative = inhibition, hits mostly inhibitors. 0.93% of 400,000 active; further: on the % scale 0 is the no-effect control and ±100 the full control effect
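Inhibition of the VDR/SRC2-3 peptide interaction is quantified by fluorescence polarization. Compounds (23 nl, pintool) incubate with the reagents for 2 hours at ambient room temperature.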
PLK1 PBD inh – PLK1 (human) polo-box domain binding inhibition; Potency, µM, without a hit: max response, negative = inhibition, most hits filed as inhibitors; AID 720504; P53350; Plk1 PBD binding of FITC phosphopeptide, fluorescence polarization; 2.8% of 360,000 active; further: series mostly up to about 57 µM; on the % scale 0 is the no-effect control and ±100 the full control effect; nearly all actives have a fitted effect of over 65% in size
The depositor's hits bear a star; ? = inconclusive; . = no result given; ! = repeats disagree; [ ] = remark or other dose. Most compounds without a hit are left out; they make up all but 3.4% or so of the library. The call rests on the fitted dose curve; in most records, active means well fitted curve in the direction sought with a large enough effect; inconclusive means small, poorly fitted or top-dose-only effect, or another doubt; inactive means no such curve, though single readings can be large; an effect the other way counts as inactive or inconclusive. Potency means the concentration at half of the fitted maximal effect.

SMILES	Mito fusion yeast	PKM2 act	GLS inh	KAT2A inh	VDR inhibitor	PLK1 PBD inh
N#Cc1nc(-c2ccc(F)cc2)oc1N1CCCC1	0.3%	7.3%	4.1%	4.4%	-18.5%	15µM*
CC(C)(C)c1cc(C(=O)CCN2CCOCC2)cc(C(C)(C)C)c1O	-33.5%	.	-28.8%	-0.2%	50.1µM*	?
Cc1cccc(-n2cnc(C(=O)O)c2)n1	14.1µM*	-1.7%	0.5%	-11.1%	9.1%	1.0%
O=C(OCC(=O)N1CCN(C(=O)c2ccco2)CC1)c1cc(-c2ccco2)nc2ccccc12	-0.8%	15.8µM*	4.2%	?	-27.4%	?
O=C(Nc1ccc(CN2CCOCC2)cc1)c1ccc(-c2cc(Cl)ccc2Cl)o1	10µM*	-0.3%	-0.1%	-20.4%	-0.5%	-4.6%
CCOC(=O)c1sc(N2C(=O)C(O)=C(C(=O)c3ccco3)C2c2ccc([N+](=O)[O-])cc2)nc1C (stereo unspecified)	.	.	-8.9%	.	89.1µM*	29.9µM*
S=C(NCCCCN(Cc1ccc(Cl)cc1)c1ccc(Br)cn1)NCCCc1cnc[nH]1	.	.	2.8%	.	-10.7%	.
C=C(C)C(=O)OC[C@@H]1CCC[N@+]2(C)CCCCC12 (stereo partly specified)	.	.	.	.	-10.8%	.
CSCCC(NS(=O)(=O)c1ccccc1)C(=O)OCc1cc(=O)oc2cc(O)ccc12 (stereo unspecified)	3.8%	.	13.2%	-5.0%	-0.6%	1.1%
CC1(C)CC(=O)C=C(c2n[nH]nc2C2CCCCC2)C1	.	.	-1.4%	.	.	0.1%
COc1ccc(CNCCSc2nnnn2-c2ccccc2)c(OC)c1	.	.	-5.6%	-7.3%	4.2%	.
CCCCOc1ccc(C2OC34CCCCC3C(C#N)(C#N)C2(C#N)C(=N)O4)cc1 (stereo unspecified)	-0.1%	-0.6%	-7.0%	-11.2%	?	21.2µM*
C=CCCCCCCCCC(=O)Nc1ncccn1	11.7%	-0.2%	5.9%	1.3%	?	11.9µM*
COc1ccccc1CNC(=O)C(C)n1nc(C)n2c(cc3occc32)c1=O (stereo unspecified)	8.2%	.	5.7%	-2.7%	?	26.7µM*
CCOc1cc(CNc2ccc(O)cc2)ccc1OCc1ccc(Cl)cc1	.	.	14.2%	-4.7%	?	.
COc1ccc(Oc2c(OC)cc(NCc3ccc(CN)cc3)c3ncccc23)cc1	.	.	-28.6%	.	.	-23.1%
CC(C)C(NC(=O)c1cccnc1)C(=O)O (stereo unspecified)	-4.3%	-2.4%	-10.2%	1.9%	79.4µM*	-3.1%
CN(Cc1cnccn1)C(=O)C1CCC(=O)N(CCc2ccc(Cl)cc2)C1 (stereo unspecified)	0.6%	.	5.5%	2.9%	-11.4%	-2.9%
CCCCN(CC)Cc1ccc(CNC(=S)Nc2c(C)cc(C)cc2C)o1	4.8%	-13.6%	2.9%	-4.3%	-6.2%	13.4µM*
O=C(N/N=C/c1c[nH]c2ccccc12)c1cccc(Cl)c1	6.7%	.	14.0%	-17.3%	12.8%	-6.3%
OC[C@H](O)[C@H](O)[C@@H](O)[C@@H](O)[C@@H]1SC(c2ccccc2)=NN1c1ccccc1	7.9%	0.4%	-5.0%	-3.5%	22.4µM*	?
CC1CCN(C(=O)CSc2nncn2-c2ccccn2)CC1	2.8%	-0.9%	.	-3.4%	?	26.7µM*
CS(=O)(=O)Nc1cccc(-c2ccc3ncnc(NCc4cccnc4)c3c2)c1	.	.	.	?	-2.5%	.
OCC[C@@H]1C[C@H](O)[C@@H](O)[C@]2(OCc3ccc(CO)cc32)O1	.	.	-3.2%	.	.	-12.6%
COc1cc(Cl)c(C)cc1NC(=O)Cn1ncc2c([nH]c3ccccc32)c1=O	.	.	1.6%	-5.3%	-7.0%	.
SMILES	Mito fusion yeast	PKM2 act	GLS inh	KAT2A inh	VDR inhibitor	PLK1 PBD inh
CCN(Cc1ccccc1)C(=O)CN1C(=O)COc2ccc(S(=O)(=O)N3CCCCCC3)cc21	1.4%	.	-6.9%	-5.4%	-16.8%	-5.6%
COc1ccc(CNCC(O)COc2ccc3[nH]c(=O)ccc3c2)cc1OC (stereo unspecified)	.	.	-5.7%	.	.	.
Cc1onc(-c2ccccc2Cl)c1C(=O)Oc1cc(N)n(S(=O)(=O)c2ccc(F)cc2)n1	-2.3%	-1.7%	-3.1%	-25.6%	7.4%	0.9%
CC(C)C(C(=O)Nc1nccs1)N1C(=O)c2ccccc2C1=O (stereo unspecified)	-0.1%	-23.0%	1.5%	0.6%	-4.7%	21.2µM*
CC1=NOC(=O)/C1=C/c1ccc(O)cc1	-6.0%	7.9%	-14.9%	-4.2%	?	9.47µM*
COc1ccc(-c2nc(CSc3nnc(C)n4c3cc3sccc34)c(C)o2)cc1	.	.	-15.8%	-0.3%	12.2%	.
CC(=O)Nc1ccc(C=NNc2ccc(S(=O)(=O)Nc3ccccc3C(=O)O)cc2[N+](=O)[O-])cc1	.	.	?	?	?	21.2µM*
O=C(CCc1ccc(S(=O)(=O)NCc2ccccc2)cc1)N1CCN(Cc2ccc3c(c2)OCO3)CC1	-0.1%	-2.8%	-4.4%	-14.8%	-9.2%	-6.5%
CCOC(=O)C1=C(C)N=c2s/c(=C\c3ccc(OCC(=O)O)cc3)c(=O)n2C1c1ccc(Cl)cc1 (stereo unspecified)	-3.5%	22.5%	?	-23.5%	79.4µM*	10.3%
CCOC(=O)c1c(C)oc2ncnc(Nc3cc(Cl)ccc3OC)c12	.	.	-1.9%	17.6%	9.1%	.
CCc1nc2oc3cc(OC)ccc3c(=O)c2c(=O)n1Cc1ccco1	8.0%	25.1µM*	-8.7%	-6.0%	17.2%	-18.1%
CCOC(=O)c1sc(NNC(=O)c2ccc(C)cc2)nc1C	3.4%	0.4%	1.26µM*	-3.7%	18.1%	-3.6%
CCOc1ccc(S(=O)(=O)N(CC(=O)NCCSCc2ccccc2)c2ccccc2)cc1	.	.	-15.8%	-4.7%	7.8%	.
Cc1cccc(S(=O)(=O)c2c(N)n(Cc3ccco3)c3nc4ccccc4nc23)c1	5.3%	22.4µM*	6.7%	-19.4%	-3.3%	-5.7%
NC(=O)c1cc[n+](CC2=C(C(=O)[O-])N3C(=O)[C@@H](NC(=O)Cc4cccs4)[C@@H]3SC2)cc1	.	.	-12.2%[20 µM]	-22.9%[21.4 µM]	15.8µM*	.
Nc1nnnn1-c1ccccc1	.	.	-3.5%	.	.	.
CCc1cccc(NC(=O)CCS(=O)(=O)c2ccc(Br)cc2)c1	-3.0%	.	-14.4%	-12.9%	79.4µM*	13.4µM*
COCC(=O)Nc1nnc(Cc2ccc(OC)c(OC)c2)s1	-8.4%	-5.9%	-11.9%	-4.9%	6.5%	-2.5%
Cc1ccc(NS(=O)(=O)c2coc(C(N)=O)c2)cc1F	0.6%	1.6%	9.6%	1.3%	-25.4%	23.8µM*
CCCN(C1CCS(=O)(=O)C1)S(=O)(=O)c1ccc(F)cc1 (stereo unspecified)	2.7%	.	0.0%	1.1%	-2.8%	-4.4%
COc1ccc(/C=C2\CCc3ccccc3C2=O)cc1OC	3.9%	1.7%	-5.2%	-3.3%	?	1.0%
COc1cccc2cc(-c3cc(=O)oc4cc(C)c(OCC(C)=O)cc34)oc12	21.7%	0.3%[0.46 µM]	-6.1%	1.1%	-17.1%	16.8µM*
FC(F)(F)c1ccccc1-c1nccc(NCCN2CCOCC2)n1	.	.	.	-10.9%	?	.
CC1(C)CC(=O)C2=C(C1)NC(=S)C(C#N)C21CCCCC1 (stereo unspecified)	12.3%	-21.2%	-19.1%	-13.4%	?	10.6µM*
